Here are results for 40 compounds from PubChem BioAssay (Tox21).

Each structure is given as a SMILES string. Results filed as inconclusive are left out. Calls of active or inactive are those of the source. Calls follow the shape of the dose curve; as a rule, active = well fitted activation curve with a large enough effect in the signal ratio in the repeat runs (not every such curve was filed as active); inconclusive = weak or mixed curves; inactive = flat fitted curve, though single readings scatter; the % refers to the signal ratio.
% is scaled to controls: 0 for no effect and ±100 for the full control effect; potency is read from the fitted curve at half-maximal effect.

The assay in a line: qHTS assay to identify small molecule agonists of H2AX (AID 1224845). The settings on record: CHO-K1 phospho-H2AX Ser139 HTRF, 3 h; series mostly up to 154 µM; activation (H2AX phosphorylation): at the top concentration. An excerpt: National Center for Advancing Translational Sciences [NCATS]
NIH Chemical Genomics Center [NCGC]
U.S. Environmental Protection Agency [EPA]
National Institutes of Environmental Health Sciences [NIEHS]
National Toxicology Program [NTP]
U.S. Food and Drug Administration [FDA]
HTRF phospho-H2AX (Ser139) assay (Cisbio Bioassays, US) enables the quantitative detection of the histone variant H2AX when phosphorylated on serine 139. When double-stranded DNA breaks, either by ionizing radiation or endogenous physiological processes, H2AX becomes phosphorylated at Ser139. This phospho-Ser139 serves as a sensitive biomarker for the detection of such breaks, localizing the site of DNA repair. So, HTRF phospho-H2AX Ser139 is a pertinent assay to study genome stability, the cell cycle, DNA repair, and it serves as a biomarker for cancer, and to understand aging. Wild type CHO-K1 cells were used to identify the inducers of Phospho-H2AX Ser 139 from the Tox21 10K compound collections.
Tox21 Assay Protocol Summary:
The CHO-K1 cells suspended in culture medium containing 10% FBS were dispensed at 1000 cells/ 3 ul/well in 1536-well white wall/solid bottom plates (Greiner Bio-One North America, NC) using a Multidrop Combi (Thermo Fisher Scientific Inc., Waltham, MA). After the assay plates were incubated at 37C overnight, 23 nl of compounds at 15 concentrations (from 5-48 columns) or positive control (from 1 to 4 columns) were transferred to the assay plates using a Pintool station (Wako, San Diego, CA) into each well resulting in a final DMSO concentration of 0.76%. After 3hr incubation at 37C, 1 uL/well Supplemented Lysis buffer (diluted 100 fold blocking reagent in lysis buffer) (HTRF Phospho-H2A.X (S139) Assay kit from Cisbio US Inc., Bedford, MA) was added using a Flying Reagent Dispenser (FRD) (Aurora Discovery, CA). After 10sec spin at 1000 rpm in a plate centrifuge, the assay plates were incubated at room temperature for 30 min. Then followed by the addition of 1 uL/well detection buffer (containing a mixture of two antibodies, one labeled with cryptate, Anti pH2AX (S139)-K and another labeled with d2, Anti H2AX-d2) using FRD. After incubation at room temperature for 24 hr, the time resolved fluorescence at excitation 320 nm and emissions at 665 nm and 620 nm was measured using an Envision plate reader (PerkinElmer, Waltham, MA).
On the technique in general: Quantitative high-throughput screening tests each substance at several concentrations.
Take `CCC1(C)CC(=O)NC1=O` (stereo not given): the “activation (H2AX phosphorylation)” value is 0.364% [at 70.9 µM] (inactive).
`C1COCO1`: the “activation (H2AX phosphorylation)” value is -2.31% (inactive).
Regarding `O=C(OCCOCCO)c1ccccc1Nc1cccc(C(F)(F)F)c1`, the “activation (H2AX phosphorylation)” value is -2.29% [at 70.9 µM] (inactive).
`OC(CCCN1CCCCC1)(c1ccccc1)c1ccccc1`: the “activation (H2AX phosphorylation)” value was -4.96% [at 70.9 µM] (inactive).
On the same count and under the same terms, as for `CCCCCCCCCCCC[N+](C)(C)CCCS(=O)(=O)[O-]`, the figure is -6% (inactive); as for `CCOC(=O)[C@@H](C)Oc1ccc(Oc2nc3ccc(Cl)cc3o2)cc1`, -3.01% (inactive).
The same measure, in the same setting: as for `CN(C(=O)C(Cl)Cl)c1ccc(OC(=O)c2ccco2)cc1`, the figure is -3.06% [at 70.9 µM] (inactive); as for `CCCCOC(=O)CCS`, -1.5% (inactive).
For `Cc1oc(C)c(C(=O)Nc2ccccc2)c1C`, the “activation (H2AX phosphorylation)” value was -1.09% (inactive).
The same measure, in the same setting: then `C=C(C)C(=O)OCCOC(=O)CC(C)=O`, with 0.0117% (inactive).
On to `CCCCC(CC)CNCC(CC)CCCC` (stereo not given), for which the “activation (H2AX phosphorylation)” value was -0.0477% (inactive).
As for `C/C=C/C=C/CCCCCCCO`, the “activation (H2AX phosphorylation)” value is 0.0117% (inactive).
In the case of `C=CC(=C)CCCC(C)(C)OC(C)=O`, the “activation (H2AX phosphorylation)” value is -0.439% (inactive).
The same measure, in the same setting: then `O=C(CCCN1CCN(c2ccc(F)cc2)CC1)NC1c2ccccc2CSc2ccccc21` (stereo not given), with -0.651% [at 70.9 µM] (inactive).
As to `CCCCCCCC/C=C\CCCCCCCC(=O)OC(CO)CO`, the “activation (H2AX phosphorylation)” value is -1.25% (inactive).
Take `CC(=O)N(c1onc(C)c1C)S(=O)(=O)c1ccc(N)cc1`: the “activation (H2AX phosphorylation)” value was -2.54% [at 70.9 µM] (inactive).
In the case of `O=C(/C=C/c1ccccc1)OCCCc1ccccc1`, the “activation (H2AX phosphorylation)” value is -1.64% (inactive).
On the same count and under the same terms, then `CC(=O)OCC(=O)[C@@]12OC(C)(C)O[C@@H]1C[C@H]1[C@@H]3C[C@H](F)C4=CC(=O)C=C[C@]4(C)[C@@]3(F)[C@@H](O)C[C@@]12C`, with -1.06% [at 70.9 µM] (inactive); and `CCCCCCOC(=O)CCCCCCCC(=O)OCCCCCC`, with -0.0387% (inactive); and `O=C(O)C(Cc1cc(I)c(O)c(I)c1)c1ccccc1` (stereo not given), with -0.481% [at 70.9 µM] (inactive).
Regarding `CCCCC(=O)O[C@]1(C(=O)CO)[C@@H](C)C[C@H]2[C@@H]3CCC4=CC(=O)C=C[C@]4(C)[C@@]3(F)[C@@H](O)C[C@@]21C`, the Potency is 113 µM (active).
Take `Nc1ccc(S(=O)(=O)O)cc1`: the “activation (H2AX phosphorylation)” value was -1.76% (inactive).
With `CC(C)=CC=O`, the “activation (H2AX phosphorylation)” value was 0.42% (inactive).
Regarding `CCOc1cc(N)c(Cl)cc1C(=O)NCC1CN(Cc2ccc(F)cc2)CCO1` (stereo not given), the “activation (H2AX phosphorylation)” value is 3.13% [at 70.9 µM] (inactive).
As for `O=C(O)c1snc(Cl)c1Cl`, the “activation (H2AX phosphorylation)” value is 0.699% (inactive).
`CC[C@H](NC(=O)c1cc(F)ccc1NS(=O)(=O)c1cccc2cccnc12)c1ccccc1`: the “activation (H2AX phosphorylation)” value was 4.47% (inactive).
Take `Nc1c(I)cc(I)c(C(=O)N(CCC(=O)O)c2ccccc2)c1I`: the “activation (H2AX phosphorylation)” value is 0.0244% [at 70.9 µM] (inactive).
For `CCN(CC)CCNC(=O)c1ccc(NC(C)=O)cc1`, the “activation (H2AX phosphorylation)” value was 2.05% [at 70.9 µM] (inactive).
As for `N#C/C(=C1\SCC(c2ccccc2Cl)S1)n1ccnc1` (stereo not given), the “activation (H2AX phosphorylation)” value is 0.115% [at 70.9 µM] (inactive).
For the compound `CN(C)CCOC1=Cc2ccccc2Sc2ccc(Cl)cc21`, the “activation (H2AX phosphorylation)” value is 2.04% [at 70.9 µM] (inactive).
As to `COc1ccc(C(=O)c2cccc(O)c2)c(OC)c1`, the “activation (H2AX phosphorylation)” value is -2.33% (inactive).
With `CC1=CC(=O)CC(C)(C)C1(O)/C=C/C(C)=C\C(=O)O` (stereo not given), the “activation (H2AX phosphorylation)” value was 0.259% (inactive).
As for `O=C(O)c1ccc(CO)o1`, the “activation (H2AX phosphorylation)” value was 2.88% (inactive).
Turning to `COC(=O)c1cc(Cl)ccc1NS(=O)(=O)C(F)(F)F`, the “activation (H2AX phosphorylation)” value is -2.77% [at 70.9 µM] (inactive).
The same measure, in the same setting: then `C[Si](NC1CCCCC1)(NC1CCCCC1)NC1CCCCC1`, with -3.21% (inactive); and `CCc1cccc(N(C)C(N)=Nc2cccc3ccccc23)c1`, with -2.76% [at 70.9 µM] (inactive); and `CC(=O)[C@H]1CC[C@H]2[C@@H]3C[C@H](C)C4=CC(=O)CC[C@]4(C)[C@H]3[C@@H](O)C[C@]12C`, with -2.69% [at 70.9 µM] (inactive).
On to `NC(=O)Nc1ccc(Cl)c(Cl)c1`, for which the “activation (H2AX phosphorylation)” value is -0.193% (inactive).
Regarding `O=C(Nc1ccccc1)Nc1ccccc1`, the “activation (H2AX phosphorylation)” value was 4.4% (inactive).
Take `O=C(CCCCCCC(=O)Nc1ccccc1)NO`: the “activation (H2AX phosphorylation)” value was 4.67% [at 70.9 µM] (inactive).
